# In PubChem BioAssay:
# Target: Calmodulin-1 (Homo sapiens) (UniProt P0DP23)
# Test: CALM1 binders on microarrays, EGTA buffer, profiling panel, biochemical, small-molecule microarray, Cy5-labelled CALM1 (AID 1111);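 further: labelled calmodulin applied in Tris saline Tween buffer holding calcium plus EGTA and DTT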
# Conditions: Cy5-CALM1 binding fluorescence, higher = more signal
row,Compound,composite z-score
1,Cc1ccc(S[C@]2(C(=O)NC(C)C)CC(=O)N(C3Cc4ccccc4C3)[C@@H]2c2ccc(CO)cc2)cc1,-0.329
2,[N-]=[N+]=NCc1ccccc1C[C@]1(C(N)=O)N=C(c2ccc(OCCCO)cc2)O[C@H]1c1ccccc1CN=[N+]=[N-],1.98
3,C[N+](C)(C)CCCC[C@@H]1NC(=O)[C@H]2C[C@@H](C(=O)NCc3ccc(F)cc3)[C@@H](c3cccc(OCCO)c3)N2C1=O,0.884
4,C=CCC(OC(C)=O)[C@@H]1[C@@H](N(Cc2ccc(-c3ccccc3)cc2)C(=O)c2ccc(-c3ccccc3)cc2)c2cc(OCCCO)ccc2N1C(=O)Cc1ccc(OC)cc1 (stereo partly drawn),0.165
5,CO[C@@H]1COC(=O)CC=C[C@@H](C)[C@H](OC)COC(=O)CC=C[C@H]1C,-0.888
6,O=C(NCc1ccccc1)[C@@]1(CCS(=O)(=O)c2ccccc2)COC(c2ccc(OCCCO)cc2)=N1,2.16
7,C=C(CCCC)/C(=C/C[C@@H](OC(=O)c1ccncc1)c1cccc(OCCO)c1)c1cc(C(=O)OC)ccc1OC,0.652
8,CC(C)[Si]1(C(C)C)OCc2cc(C3CC3)nc(-c3ccccc3)c21,-1.23
9,C=CCOC(=O)[C@@H]1[C@H]2C(=O)O[C@H](c3ccccc3)[C@H](c3ccccc3)N2[C@H](c2ccc(OCCOC(=O)[C@H]3C[C@H]4C(=O)N[C@@H](CCCCNC(C)=O)C(=O)N4[C@H]3c3ccc(O)cc3)cc2)[C@@]12C(=O)Nc1ccc(I)cc12,0.419
10,CC(C)N1CC=CC23O[C@@H]4/C=C\CCCOC(=O)C4[C@H]2C(=O)N(CCCCCO)[C@@H]3C1=O (stereo partly drawn),-2.24
11,O=C1O[C@@H](c2ccccc2)[C@@H](c2ccccc2)N2[C@@H](c3ccc(OCCO)cc3)[C@]3(C(=O)Nc4ccc(C#CCCO)cc43)[C@@H](C(=O)N3CCN(c4ncccn4)CC3)[C@H]12,0.732
12,COC(=O)[C@@]1(Cc2ccc(OC)cc2)[C@H]2c3cc(C(=O)N(C)C)n(CCc4ccc(OC)c(Br)c4)c3C[C@H]2CN1C(=O)c1ccccc1,2.23
13,CSCC[C@@H]1NC(=O)CC=C[C@@H](C)COC(=O)[C@H](CCSC)NC(=O)CC=C[C@@H](C)COC1=O,-1.21
14,CO[C@@H]1COC(=O)CC=C[C@H](C)COC(=O)[C@H](Cc2ccccc2)NC(=O)CC=C[C@H]1C,-1.59
15,CC(C)(C)OC(=O)CC[C@]1(C(=O)NCCN2CCOCC2)N=C(c2ccc(OCCCO)cc2)O[C@H]1c1ccccc1CN=[N+]=[N-],1.12
16,CO[C@H]1O[C@H](CO)[C@@H](OC(=O)Nc2ccc3c(c2)OCO3)[C@H](OC(=O)Nc2ccccc2)[C@@H]1OC(=O)Nc1ccccc1,1.01
17,CCc1cccc(NC(=O)O[C@H]2[C@H](OC(=O)Nc3ccccc3)[C@@H](OC(=O)Nc3ccccc3)[C@@H](OC)O[C@@H]2CO)c1,1.19
18,CC(C)(C)OC(=O)CC[C@@]1(C(=O)NCc2ccccc2)N=C(c2ccc(OCCCO)cc2)O[C@@H]1c1ccccc1,2.4
19,C=CCNC(=O)[C@H]1[C@@H]2C(=O)O[C@@H](c3ccccc3)[C@@H](c3ccccc3)N2[C@@H](c2ccccc2OCCO)[C@]12C(=O)N(C(=O)OCCOC)c1ccc(C#CCNC(N)=O)cc12,1.63
20,CC(=O)NCCCC[C@@H]1NC(=O)[C@@H]2C[C@H](C(=O)NCCCCCCN(C)C)[C@H](c3ccc(O)cc3)N2C1=O,-0.158
21,CCCC=C(CCC)[C@@H](NC(=O)c1ccccc1)c1ccccc1,0.323
22,C=CCC(OC(C)=O)[C@@H]1[C@@H](N(Cc2ccc(-c3cccc(C(F)(F)F)c3)o2)C(=O)Cc2ccc(F)cc2)c2cc(OCCCO)ccc2N1C(=O)c1ccc(-c2ccccc2)cc1 (stereo partly drawn),-0.679
23,CO[C@H]1COC(=O)[C@@H](C)NC(=O)CC=C[C@@H](C)[C@H](OC)COC(=O)CC=C[C@@H]1C,-1.88
24,COc1ccc([Si](C)(C)[C@H]2[C@H](CCO)O[C@@]3(C(=O)N(Cc4ccccc4)c4ccc(N5C(=O)c6cccc7cccc5c67)cc43)[C@@H]2C)cc1,0.793
25,O=C/C=C/c1ccc(/C=C/c2ccccc2)cc1,-0.858
26,O=C(CS)NCCCCCNC(=O)[C@H]1C[C@H]2C(=O)N3CCC[C@H]3C(=O)N2[C@H]1c1ccc(O)cc1,1.45
27,CO[C@H]1COC(=O)[C@H](C)NC(=O)CC=C[C@@H](C)[C@H](NS(=O)(=O)c2ccc(C)cc2)COC(=O)CC=C[C@@H]1C,-1.11
28,O=C1C[C@@](C(=O)NC2CC2)(c2ccc([N+](=O)[O-])cc2)[C@@H](c2ccc(CO)cc2I)N1CC12CC3CC(CC(C3)C1)C2,0.266
